The source of these data is PubChem BioAssay AID1445 (SRMLSC, 2008).

Among all 220,000 compounds or so, about 910 (0.41%) were called active.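 Rule for the calls: active = primary inhibition above the hit cutoff, then over 50% inhibition at one or more dose response concentrations (cut at about 23% in these data, passing the limit was not always enough); inconclusive = conflicting primary data, or primary hits not chosen for dose response; inactive = low primary inhibition, or under 50% at every dose.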 Shown is part of a subset that was picked to be rich in actives. Potency and affinity values are given separately.

This test deals with Aminopeptidase N (Plasmodium falciparum (isolate 3D7)) (UniProt O96935). The experiment in a line: P. falciparum M1AAP inhibitors, biochemical, fluorogenic H-Leu-NHMec substrate, 1536-well (AID 1445).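 Note: plate controls were DMSO full reaction for no effect and no enzyme background for full effect.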 The following applies: recombinant M1AAP, H-Leu-NHMec fluorogenic kinetic assay; at 30 µM, hits give high values unless noted.
Aminopeptidase N (Plasmodium falciparum (isolate 3D7)), sequence (O96935 whole entry, looked up): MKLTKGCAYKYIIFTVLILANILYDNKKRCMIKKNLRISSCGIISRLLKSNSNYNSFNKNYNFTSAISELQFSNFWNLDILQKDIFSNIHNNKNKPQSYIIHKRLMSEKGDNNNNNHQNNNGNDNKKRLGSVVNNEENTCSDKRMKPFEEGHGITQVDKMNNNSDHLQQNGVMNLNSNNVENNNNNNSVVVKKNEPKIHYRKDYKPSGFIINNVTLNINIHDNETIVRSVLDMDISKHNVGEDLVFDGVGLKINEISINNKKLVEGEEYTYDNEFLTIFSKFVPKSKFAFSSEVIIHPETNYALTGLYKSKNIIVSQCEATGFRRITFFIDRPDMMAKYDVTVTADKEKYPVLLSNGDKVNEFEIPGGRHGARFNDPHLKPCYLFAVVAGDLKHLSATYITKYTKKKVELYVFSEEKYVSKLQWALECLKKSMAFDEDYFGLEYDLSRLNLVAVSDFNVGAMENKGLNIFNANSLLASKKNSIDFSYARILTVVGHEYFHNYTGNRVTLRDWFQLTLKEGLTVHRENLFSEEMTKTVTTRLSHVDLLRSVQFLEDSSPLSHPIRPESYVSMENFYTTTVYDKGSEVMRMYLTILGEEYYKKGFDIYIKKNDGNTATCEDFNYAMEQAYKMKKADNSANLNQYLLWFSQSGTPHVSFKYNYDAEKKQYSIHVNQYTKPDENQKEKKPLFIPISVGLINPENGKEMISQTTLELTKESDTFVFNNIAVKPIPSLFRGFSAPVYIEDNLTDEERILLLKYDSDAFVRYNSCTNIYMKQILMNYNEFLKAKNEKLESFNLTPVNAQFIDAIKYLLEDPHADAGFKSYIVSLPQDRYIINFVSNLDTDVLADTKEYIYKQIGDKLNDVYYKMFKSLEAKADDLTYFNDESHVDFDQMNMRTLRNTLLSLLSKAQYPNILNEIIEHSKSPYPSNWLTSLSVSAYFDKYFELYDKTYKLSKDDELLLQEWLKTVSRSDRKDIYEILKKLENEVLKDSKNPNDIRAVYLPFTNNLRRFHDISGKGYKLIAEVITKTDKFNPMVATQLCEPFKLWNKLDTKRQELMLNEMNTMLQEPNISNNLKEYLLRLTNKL
As to `CCn1c(C(=O)N2CCC(C(=O)NCc3cccs3)CC2)cc2sccc21`, the inhibition is 18.2% (inactive).

For `COc1cc(C)nc(N2CCCC(C(=O)Nc3cccc(Cl)c3Cl)C2)n1` (stereo not drawn), the inhibition was 1.36% (inactive).

As to `CCOC(=O)c1cc(-c2cccc([N+](=O)[O-])c2)on1`, the inhibition is 7.98% (inactive).

In the case of `CCOCCn1cnc2sc(C(=O)NCC(=O)OCC)c(C)c2c1=O`, the inhibition was 1.07% (inactive).

Take `O=C(CCc1nnc(Cc2c[nH]c3ccccc23)o1)NC(C1CC1)C1CC1`: the inhibition was 1.78% (inactive).

On to `Cc1cnc(C(=O)Nc2nc(-c3ccccc3)cs2)cn1`, for which the inhibition was 7.19% (inactive).

Regarding `CSc1nnc(-c2ccccc2N=Cc2c(C)[nH]n(-c3ccccc3)c2=O)c(=O)[nH]1`, the inhibition was 11.9% (inactive).

Take `Cc1cc2nc3c(nc2cc1C)C(O)=C3O`: the inhibition is 20.8% (inactive).

For the compound `CCOc1cc(/C=C/c2ccc3cccc([N+](=O)[O-])c3n2)cc(Cl)c1O`, the inhibition is 9.51% (inactive).

`CCc1cc(=O)oc2cc(C)c(CN3CCCC(C)C3)c(O)c12` (stereo not drawn): the inhibition was 2.92% (inactive).

For the compound `O=c1c2ccccc2nc(-c2ccc(Cl)c(Cl)c2)n1O`, the inhibition is 0.17% (inactive).

For the compound `Cc1ccc(C(C(=O)NC2CCCC2)N(Cc2cccs2)C(=O)c2csnn2)o1` (stereo not drawn), the inhibition is 7.36% (inactive).

In the case of `COc1cc(N2CN=c3s/c(=C\c4ccccn4)c(=O)n3C2)cc(OC)c1OC`, the inhibition was 5.01% (inactive).

In the case of `CCOC(=O)C1(CCOc2ccccc2)CCN(Cc2cccc3nonc23)CC1`, the inhibition was 11.9% (inactive).

As for `Cc1ccc(NC2=C(Cl)C(=O)OC2OC(=O)c2ccco2)cc1C` (stereo not drawn), the inhibition is 5.26% (inactive).

For `CCCN(CC1CC1)C(=S)NC(=O)C1CC1`, the inhibition was 3.89% (inactive).

`COc1ccc(NC(=O)NCc2ccco2)c(OC)c1`: the inhibition was 1.06% (inactive).

For `O=C(NCCCc1ccccc1)c1ccncc1`, the inhibition is -1.01% (inactive).

Regarding `Cc1cccc2cc(C#N)c(SCC#N)nc12`, the inhibition is 4.01% (inactive).

For `COc1ccccc1-n1c(C)cc(/C=C2/C(=N)N3C(=NC2=O)SN=C3S(C)(=O)=O)c1C`, the inhibition was 17.9% (inactive).

In the case of `O=C(Nc1ccc2oc(-c3ccccc3)nc2c1)c1ccccc1F`, the inhibition is 4.36% (inactive).

On to `Nc1cc2c(cc1[N+](=O)[O-])OCO2`, for which the inhibition is 7.4% (inactive).

In the case of `COc1ccc(C(=O)O/N=C(\N)Cc2ccc([N+](=O)[O-])cc2)c(OC)c1`, the inhibition is 5.06% (inactive).

Consider `COc1ccc(C(=O)Nc2nc3nc(-c4ccccc4)cc(=O)n3[nH]2)cc1`, for which the inhibition was 10.9% (inactive).

For the compound `O=C(Cn1cccc1C(=O)c1ccccc1)NCc1ccccn1`, the inhibition is 4.68% (inactive).

Regarding `O=C(NCCCn1ccnc1)/C(=C\c1cccs1)NC(=O)c1ccco1`, the inhibition was 2.24% (inactive).

Regarding `COc1ccc(NC(=S)N(CCc2c(C)[nH]c3ccccc23)Cc2ccco2)cc1`, the inhibition was -1.5% (inactive).

With `Cc1ccc(C(=O)C2=C(O)C(=O)N(Cc3ccccc3)C2c2cccnc2)o1` (stereo not drawn), the inhibition is 15.2% (inactive).

For the compound `CS(=O)(=O)NN1C(=O)c2ccccc2NC12CCCC2`, the inhibition is 6.27% (inactive).

Consider `O=C(CNC(=O)c1ccccc1Br)N/N=C/c1ccc(O)cc1`, for which the inhibition was -0.27% (inactive).

Consider `Cn1c(SCC(=O)N2CCOCC2)nnc1-c1cccc(NC(=O)c2ccccc2F)c1`, for which the inhibition is 25.4% (active).

Consider `COC(=O)CSc1nnc(-c2ccc(NS(=O)(=O)c3ccccc3)cc2)o1`, for which the inhibition is 7.24% (inactive).

On to `S=C(Nc1ccc(Br)cc1)N1CCn2cccc2C1c1cccnc1` (stereo not drawn), for which the inhibition was 10.1% (inactive).

Regarding `O=C(NCc1ccc2c(c1)OCO2)C1CC(=O)N(CCc2ccccc2)C1` (stereo not drawn), the inhibition is 0.19% (inactive).

`CCSC1=NSC2=NC(=O)/C(=C\c3coc4ccccc4c3=O)C(=N)N12`: the inhibition is 19.9% (inactive).

Consider `O=[n+]1c2c(n([O-])c3ccccc31)CCC2`, for which the inhibition was 26.1% (active).

Take `CCOC(=O)CNC(=O)Cc1ccc(OC)cc1`: the inhibition was -3.67% (inactive).

`O=c1oc2cc(O)ccc2c2c1CCCC2`: the inhibition is 10.5% (inactive).

In the case of `CC(=O)N(c1ccc2oc(=O)sc2c1)S(=O)(=O)c1cccs1`, the inhibition was 21.6% (inactive).

For `COC(C[C@@H](O)CC(=O)[C@@H](C)OCc1ccccc1)OC`, the inhibition was -6.94% (inactive).

Consider `COC(=O)c1ccccc1NC(=O)Cn1cnc2ccc(S(=O)(=O)N3CCC(C)CC3)cc2c1=O`, for which the inhibition was 20.3% (inactive).

For `CCN1CCCC1CNC(=O)C(=O)Nc1ccccc1` (stereo not drawn), the inhibition is 4.81% (inactive).

As for `O=C(O)COc1c(-c2ccco2)oc2ccccc2c1=O`, the inhibition was 9.28% (inactive).

On to `Cc1cc(C)n(-c2nc3c(c(=O)[nH]c(=O)n3C)n2Cc2cccc(Br)c2)n1`, for which the inhibition was 6.71% (inactive).

Regarding `CC1=Nn2c(nc(-c3ccccc3)c2-c2ccccc2)N(CC(N)=O)C(=O)C1`, the inhibition was -0.64% (inactive).

As to `CCc1cc(=O)oc2cc(C)c(CN3CCCCC3)c(O)c12`, the inhibition is 13.8% (inactive).

As to `C/C(=N/NS(=O)(=O)c1ccc(C)cc1)c1ccc(NC(=O)C(F)(F)F)cc1`, the inhibition is 2.89% (inactive).

For `COC(=O)CSC1=C(C#N)C(c2ccc(F)cc2)CC(=O)N1` (stereo not drawn), the inhibition is -0.52% (inactive).

In the case of `Cc1nc(S/C(=C/c2ccc(-c3ccc(Cl)cc3)o2)C(=O)O)n[nH]1`, the inhibition is -6.28% (inactive).

For the compound `Cc1cccc(C)c1NC(=O)CCCSc1nc2ccccc2s1`, the inhibition is -3.68% (inactive).

As for `CC(C)(C)NC(=O)COc1ccccc1C#N`, the inhibition is -0.28% (inactive).

Regarding `CCC(c1nnnn1Cc1ccco1)N(Cc1cc2cc(OC)ccc2[nH]c1=O)C1CCCCC1` (stereo not drawn), the inhibition is 14.1% (inactive).

On to `CCC(CC)c1nnc(NC(=O)c2ccc3ccccc3n2)s1`, for which the inhibition was 44% (inactive).

With `O=C(CN1CCC(NC(=O)c2ccccc2Cl)CC1)NCc1ccco1`, the inhibition was 12.1% (inactive).

With `O=[N+]([O-])c1ccc(Cl)c(-c2ccc(/C=N/c3c(-c4ccco4)nc4ccccn34)o2)c1`, the inhibition is 6.65% (inactive).

Consider `Cc1c(C(=O)OCc2ccccc2)[nH]c2c1C(=O)CC(c1ccco1)C2` (stereo not drawn), for which the inhibition was 6.2% (inactive).

On to `O=C(N/N=C/c1cccnc1)c1ccccc1OCc1ccc(Cl)cc1`, for which the inhibition is -4.49% (inactive).

In the case of `CSc1nnc(-c2cc(-c3ccc(C)cc3)nc3ccccc23)o1`, the inhibition was -2.26% (inactive).

Regarding `NS(=O)(=O)c1ccc(CCNC(=O)c2ccc(S(=O)(=O)N3CCCCC3)cc2)cc1`, the inhibition is 15.2% (inactive).

For the compound `Cc1ccc2c(c1)-c1c(cnn1CC(=O)O)CO2`, the inhibition was 0.53% (inactive).

`NC1=C(c2ccc(F)cc2)C(=O)CS1`: the inhibition is -0.25% (inactive).

For `Cc1cc(C)n(-c2ccc(F)cc2)c(=O)c1C#N`, the inhibition is 3.92% (inactive).

With `COc1cc(CCC(=O)OCC(=O)Nc2c(C)cccc2C(C)C)cc(OC)c1OC`, the inhibition was -0.28% (inactive).

Usually inhibition stands for the drop in the measured response relative to a control, in per cent.
